Screening results from PubChem BioAssay.
Hits are enriched below; roughly 7% of the tested compounds scored in any of these assays.
BAZ2B block: inhibitors of human BAZ2B bromodomain; Q9UIF8; AlphaScreen BAZ2B-H3K14Ac peptide displacement; Potency, µM (doses to about 114 µM), inactives show top-dose activity change, negative = inhibition, actives largely listed as inhibitors; hit rate 4.4% among 360,000; AID 504333; further: potency means the concentration at half of the fitted maximal effect; on the % scale 0 is the no-effect control and ±100 the full control effect; nearly all actives have a fitted effect of over 60% in size
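Protein-peptide AlphaScreen: BAZ2B 50 nM, b-H3K14Ac 50 nM, 1x PBS pH 7.4 + 0.01% Tween-20. Preincubation 30 min RT; cpd 30 min RT (top 110 uM); beads 20 min RT, light-protected.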
HP1b chromo inh: HP1-beta chromodomain-methylated histone interaction inhibition; Potency, µM (titrated, usually from 114 µM), inactives show top-dose activity change, negative = inhibition, hits mostly inhibitors; hit rate 0.56% among 390,000; AlphaScreen HP1-beta / biotin-H3K9me3 peptide binding; further: potency means the concentration at half of the fitted maximal effect; nearly all actives have a fitted effect of over 70% in size
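HP1-beta protein (50 nM final) preincubated 30 min at room temperature with biotinylated H3(1-18)K9me3 peptide (50 nM) in PBS pH 7.4, 0.01% Tween-20, then compound added for 30 min. AlphaScreen streptavidin donor/nickel chelate acceptor beads (10 ug/mL final), 30 min dark, luminescence read.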
PI5P4Ka inh: PI5P4K alpha (human) kinase inhibition; P48426; PI5P4Kalpha enzyme, ADP-Glo luminescence, 60 min; stronger effect = lower value; max response, %; hit rate 1.2% among 330,000; AID 652105; active means max response of -50% or lower; inconclusive means between -30% and -50%; inactive means -30% or higher; further: value at the top dose of about 77 µM; on the % scale 0 is the no-effect control and ±100 the full control effect
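ADP-Glo luminescence end-point after a 60 min room-temperature kinase reaction. PI5P4Kalpha and substrate in HEPES pH 7.4 buffer with EGTA, 0.1% CHAPS and 5% DMSO; ATP at 5 microM final.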
GCN5L2 inh: inhibitors of human GCN5L2 histone acetyltransferase | Q92830 | GCN5L2 HAT assay, ThioGlo1 CoA-SH fluorescence | Potency, µM (doses to about 58.9 µM), without a hit: top-dose activity change, negative = inhibition, most hits filed as inhibitors | hit rate 0.21% among 390,000 | AID 504327; further: potency means the concentration at half of the fitted maximal effect; on the % scale 0 is the no-effect control and ±100 the full control effect
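Titration-based screen in which CoA formation is detected via maleimide probe ThioGlo1 (50uM) turning fluorescent on thiol reaction; substrates H3(1-25) 75uM and acetyl-CoA 70uM, GCN5L2 20nM, 20 min incubation at room temperature.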
JMJD2A Tudor: blocks the human JMJD2A Tudor domain. O75164. AlphaScreen JMJD2A-Tudor / H3K4me3 peptide binding. Potency, µM (top dose mostly 114 µM), inactives show at the top dose activity change, negative = inhibition, actives largely listed as inhibitors. hit rate 4.4% among 390,000; further: potency means the concentration at half of the fitted maximal effect; on the % scale 0 is the no-effect control and ±100 the full control effect; nearly all actives have a fitted effect of over 50% in size
PLK1 PBD inh: blocks phosphopeptide binding to human PLK1 polo-box domain. P53350. Plk1 PBD binding of FITC phosphopeptide, fluorescence polarization. Potency, µM, for inactives: max response, negative = inhibition, usual class: inhibitors. hit rate 2.8% among 360,000; further: potency means the concentration at half of the fitted maximal effect; series mostly up to about 57 µM; on the % scale 0 is the no-effect control and ±100 the full control effect; nearly all actives have a fitted effect of over 65% in size
* = called active by the depositor; ? = inconclusive; · = no result given; [ ] = remark or other dose. Unless noted, the call rests on the fitted dose curve; in most records, active means well fitted curve in the direction sought with a large enough effect; inconclusive means small, poorly fitted or top-dose-only effect, or another doubt; inactive means no such curve, though single readings can be large; an effect the other way counts as inactive or inconclusive.

SMILES	BAZ2B block	HP1b chromo inh	PI5P4Ka inh	GCN5L2 inh	JMJD2A Tudor	PLK1 PBD inh
CC(CCc1ccccc1)NC(=O)CN1CCSc2ccccc21 (centres undefined)	?	79µM*	4	-6%	56µM*	?
C=CCn1c(CC#N)nnc1N1CCOCC1	50µM*	21%	·	2%	?	1%
CC1CCN(C(=O)c2ccc3c(c2NCCO)C(=O)c2ccccc2C3=O)CC1	32µM*	?	2	-6%	45µM*	-2%
CC(C)=CCN1CCN(Cc2cn(C(C)C)c3ccccc23)CC1CCO (centres undefined)	8%[0.457 µM]	13%	-4	2%	-4%	-2%
Cn1c(N)c(C(=O)COC(=O)CSc2cccc3cccc(Cl)c23)c(=O)n(C)c1=O	?	-11%	?	-8%	50µM*	27µM*
COC(=O)Cn1c(Cc2ccccc2)nc2ccccc21	-29%	53%	0	0%	-32%	6µM*
N#Cc1nc(Nc2ccc(Br)cc2)nc(NC2CCCC2)n1	·	·	·	·	-14%	·
COc1cc2c(=O)n(CCCN3CCOCC3)c(=S)[nH]c2c(OC)c1OC	-3%	-10%	1	-3%	32µM*	?
O=C(Nc1ccc(Cl)c(S(=O)(=O)N2CCCC2)c1)c1nn(CCO)c(=O)c2ccccc12	-29%	1%	7	-4%	-33%	-10%
S=c1[nH]nc(C2CCCCC2)n1/N=C/c1cccc(Br)c1	3%	41%	-5	17%	3%	-14%
CCCN1C(=O)C(O)(c2c(C)[nH]c3ccccc23)c2ccccc21 (centres undefined)	?	34%	4	0%	-5%	-5%
O=C(Cc1c(F)cccc1Cl)Nc1ccc(S(=O)(=O)Nc2nccs2)cc1	-37%	?	-10	-5%	-16%	-3%
CCOc1cc(N2CCOCC2)c(OCC)cc1NC(=O)CSc1ccccc1C(=O)O	79µM*	13%	-2	-4%	-33%	-5%
O=C(CN1C(=O)CSc2ccc(S(=O)(=O)N3CCCCC3)cc21)NCc1cccnc1	-5%	33%	-1	2%	7%	2%
C=CCOc1ccc(/C=C/C(=O)OCC(=O)N(C)C2CCS(=O)(=O)C2)cc1 (centres undefined)	-11%	22%	0	-1%	-14%	1%
Cc1ccc(-c2nnc(SCC(=O)NC(C)(C)C)nc2-c2ccc(C)cc2)cc1	-29%	6%	·	-7%	?	·
CS(=O)(=O)N1CCC[C@@]2(CCN(c3ccccn3)C2)C1	·	·	·	8%	·	·
Clc1ccc(OCCCCN2CCCCC2)cc1	50µM*	?	-1	3%	1µM*	-10%
O=C(CSc1cn(CC(=O)N2CCCCC2)c2ccccc12)NCC1CCCO1 (centres undefined)	-16%	-22%	-11	-5%	50µM*	27µM*
COC(=O)C(N)CS (centres undefined)	·	·	·	-24%	·	·
CSc1nc(O)c(C(c2ccc(O)cc2)c2c(O)nc(SC)[nH]c2=O)c(=O)[nH]1	?	?	?	-6%	-6%	?
CC(C)(C)c1cnnn1-c1ccc(C=O)cc1	3%	13%	·	-5%	-11%	-10%
CC1=C(C(=O)OCC2CCCO2)C(c2ccc(C)o2)C2=C(CC(c3ccc(F)cc3)CC2=O)N1 (centres undefined)	-10%	10%	2	-22%	-30%	-2%
Cc1c(NC(=S)N/N=C/c2ccc(O)cc2)c(=O)n(-c2ccccc2)n1C	4%	33%	·	-3%	-18%	-3%
C=CCOC(=O)C1=C(C)NC(SCC(=O)N(CC)CC)=C(C#N)C1c1ccco1 (centres undefined)	-1%	22%	-1	-14%	3%	0%
SMILES	BAZ2B block	HP1b chromo inh	PI5P4Ka inh	GCN5L2 inh	JMJD2A Tudor	PLK1 PBD inh
CN(C)CCCN1c2ccccc2Sc2ccccc21	?	24%	14	?	-14%	-8%
COc1cc(OC)c2c(c1C(CCN1CCN(c3ccccc3)CC1)c1ccc(N(C)C)cc1)OC(=O)CC2c1ccc(N(C)C)cc1 (centres undefined)	·	?	·	·	13µM*	·
O=C(CCCn1c(SCC(=O)c2ccc(O)c(O)c2)nc2ccccc2c1=O)NCC1CCCO1 (centres undefined)	?	-11%	·	-7%	32µM*	-7%
C#CCOCCOCCOCCNc1nc(N2CCN(C(=O)[C@H](CCCCN)n3cc(C(N)CC(C)C)nn3)CC2)nc(N2CCN(C(=O)[C@H](CCC(=O)O)n3cc(C(N)[C@H](C)CC)nn3)CC2)n1 (some centres undefined)	50µM*	49%	3	-2%	50µM*	-10%
CCOc1ccc(OCC)c(NC(=O)CN2CCN(CC(=O)NC(C)C)CC2)c1	?	?	-8	1%	28µM*	-19%
CN1CCN(CC(=O)c2ccccc2F)CC1	22µM*	?	-9	-7%	6.3µM*	-10%
O=C(/C=C/c1ccc(N2CCCCC2)c([N+](=O)[O-])c1)c1ccc(O)cc1	40µM*	35µM*	-3	-10%	28µM*	-7%
COCCNC(=O)/C(C#N)=C/c1ccccc1Br	-13%	-3%	-63*	-3%	18µM*	24µM*
COc1ccc(CC(=O)NNS(=O)(=O)c2cccc([N+](=O)[O-])c2)cc1OC	0%	14%	10	-3%	2%	0%
C=CCN(CC=C)C(=O)c1ccc(OC2CCN(C(C)=O)CC2)c(OC)c1	-15%	37%	1	-6%	0%	3%
Cc1ccc(C2N=C(N)Nc3nc(=O)c4ccccc4n32)cc1 (centres undefined)	-9%	39%	2	-3%	-17%	-6%
CCS(=O)(=O)Nc1ccc(Cc2ccncc2)cc1	-36%	-7%	-5	-1%	-5%[11.4 µM]	30µM*
COc1ccc(S(=O)(=O)NC(C(=O)NCCc2ccccn2)C(C)C)cc1 (centres undefined)	3%	11%	0	-1%	-3%	-7%
O=C(COC(=O)c1cc([N+](=O)[O-])ccc1N1CCOCC1)Nc1ncc(Cl)cc1Cl	45µM*	1%	-27	-22%	?	-14%
NS(=O)(=O)c1ccc(NC(=O)COC(=O)CCc2ccccc2)cc1	0%	22%	0	-3%	2%	-6%
CCOc1ccc(NC(=O)C2C3C=CC4(O3)C2C(=O)N(Cc2cccnc2)C4C(=O)NC2CCCCC2)cc1 (centres undefined)	-16%	30%	6	-3%	-2%	-3%
